Source: PubChem
hcDAF12 agonist: H. contortus DAF-12 nuclear receptor activators, primary screen, cell-based, luminescence, HEK293, lit1-tk-luc reporter | HEK293 hcDAF-12 lit1-tk-luc reporter; 0% DMSO, 100% Δ7-dafachronic acid | activation, % at 6.8 µM | actives 1.4% (n = 370,000);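 active means activation above the mean of all tested compounds plus 3 SD, cut at about 5.5% in these data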;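 further: 100% = response to 3 µM Δ7-dafachronic acid high control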
hgDAF-12 ag: H. glycines DAF-12 receptor agonists, primary screen, cell-based, luminescence, HEK293, GAL4 fusion, UAS-luciferase; Nuclear hormone receptor DAF-12 (Heterodera glycines), GAL4 fusion; HEK293 GAL4-hgDAF12 UAS-luciferase reporter, agonist luminescence; normalized to butyrate control; activation, % at 6.8 µM; actives 1.8% (n = 370,000); AID 687014, 2013;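 active means activation above a cutoff set at the mean of all screened compounds plus 3 SD, cut at about 10% in these data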;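 further: 0% = DMSO wells and 100% = sodium butyrate wells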
DAX1 inh-1: DAX1 (NR0B1) inhibitors, primary screen, cell-based, HEK293, Gal4-DAX1, luciferase luminescence; HEK293 Gal4-DAX1 luciferase reporter; actives 0.99% (n = 340,000); AID 504766, 2011; inhibition, % at 6.75 µM; Nuclear receptor subfamily 0 group B member 1 (Homo sapiens), P51843;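 active means inhibition above the mean over all tested compounds plus 3 SD, cut at about 4.2% in these data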;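 further: 0% = DAX1-transfected cells with DMSO and 100% = empty-vector control cells with DMSO; inhibition shows as a rise in luminescence from relieved DAX1 repression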
Target sequence (P51843 207-470 limits assumed): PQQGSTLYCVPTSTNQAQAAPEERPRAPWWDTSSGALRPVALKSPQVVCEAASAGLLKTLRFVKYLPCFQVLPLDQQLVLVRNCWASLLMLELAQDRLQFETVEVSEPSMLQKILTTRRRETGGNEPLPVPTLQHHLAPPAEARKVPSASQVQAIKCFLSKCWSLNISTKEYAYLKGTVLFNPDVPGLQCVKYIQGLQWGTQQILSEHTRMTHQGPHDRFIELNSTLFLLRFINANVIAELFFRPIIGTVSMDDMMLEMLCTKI
DAX1 inh-2: DAX1 (NR0B1) inhibitors on StAR promoter, primary screen, cell-based, luminescence, SF-1 (NR5A1), full-length DAX-1; HEK293T StAR-luciferase reporter, SF-1/DAX-1 repression relief; inhibition, % at 6.8 µM; actives 1.1% (n = 370,000); AID 652010, 2013;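 active means inhibition above the mean over all tested compounds plus 3 SD, cut at about 3.6% in these data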;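 further: 0% = DAX-1 cells with DMSO and 100% = cells lacking DAX-1 with DMSO; higher inhibition means more luminescence from relief of DAX-1 repression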
ssDAF12 agonist: S. stercoralis DAF-12 nuclear receptor activators, primary screen, cell-based, luminescence, HEK293, GRIP1 co-expression, lit1-tk-luc; actives 1% (n = 370,000); Nuclear hormone receptor DAF-12 (Strongyloides stercoralis); activation, % at 6.8 µM; HEK293 ssDAF-12/GRIP1 lit1-tk-luc reporter; % of 3 µM dafachronic acid response;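 active means activation above the mean over all tested compounds plus 3 SD, cut at about 0.9% in these data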;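 further: 0% = DMSO-only wells and 100% = 3 µM delta7-dafachronic acid wells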
An asterisk follows results filed as active; . = not tested or not shown. An excerpt weighted towards active compounds, which were near 4.1% of everything screened.

SMILES	hcDAF12 agonist	hgDAF-12 ag	DAX1 inh-1	DAX1 inh-2	ssDAF12 agonist
CC1CC(O)C(C)CN1 (stereo unspecified)	-1.3	-0.3	5.4*	-0.1	-0.4
CC(O)(c1cccc(F)c1)c1nc(-c2ccoc2)cs1 (stereo unspecified)	-0.1	3.1	.	-1.7	-1.2
Cc1ccc(C2=NN=C(NC(=O)C(F)(F)F)SC2)cc1	4.3	12.2*	0.1	0.9	2.3*
COC(=O)c1cc(S(=O)(=O)NCc2cccc(OC)c2)cn1C	0.5	1.6	5.3*	0.2	-1.3
COC(c1ccccc1)c1nnc(CCC(=O)N(C)C(C2CC2)C2CC2)o1 (stereo unspecified)	0.9	6.7	5.2*	0.3	-0.6
Cc1ccc(-c2nc3ccccc3s2)cc1NC(=S)NC(=O)/C=C/c1ccco1	3.2	6.2	0.9	1.9	0.5
COC(=O)c1scc(C)c1N/N=C(\C)c1ccc(F)cc1F	5.8*	0.5	-0.1	0.0	-0.4
CC1CN(CC(O)COC(c2ccc(Cl)cc2)c2ccc(Cl)cc2)CC(C)O1 (stereo unspecified)	-1.8	-0.3	-0.3	-0.6	-1.1
Cc1ccc2c(c1C)NC(=O)C21N2CCCC2C(C(=O)c2ccc3ccccc3c2)C12C(=O)Nc1ccccc12 (stereo unspecified)	3.1	1.5	2.2	-0.5	1.1*
Cc1ccc(C(C)NC(=O)c2c(-c3ccccc3)noc2C)cc1C (stereo unspecified)	-1.8	-6.5	0.3	-1.1	-1.0
COc1ccc(OC)c(Nc2cc(C)nc3ccc(C)cc23)c1	-1.9	2.2	-3.7	-1.3	-1.7
CCCCCCN1CCS(=O)(=O)N(Cc2ccc(C)cc2)C(C(=O)OC)C1 (stereo unspecified)	-2.1	-3.7	.	-0.8	-1.5
CCC[C@H]1[C@@H](OC(=O)NCCc2ccccc2)CC[C@@]23CCCN2C(=O)CCC[C@@H]13	0.0	-3.9	.	.	-1.7
Cc1ccc(Cl)cc1N1CCN(C(=O)Cc2c(C(=O)O)[nH]c3ccccc23)CC1	5.2	-2.4	1.2	0.1	1.2*
O=C(C(=O)N1CCc2ccccc2C1)c1cn(CC(=O)N2CCOCC2)c2ccccc12	0.2	-0.4	0.5	-0.5	1.8*
CC(C)(C)NC(=O)Cn1c(SCC(=O)NC2CC2)nc2ccccc21	-0.8	-1.8	4.7*	0.2	-0.1
CN1CCC(=NNC(=O)C(=O)NC(C)(C)C)CC1	1.4	2.8	0.8	0.3	-1.1
NC(CO)(CO)COCc1ccccc1	1.8	-0.2	0.5	-0.3	1.3*
Cc1cc(OC(C)C(=O)NCC2CCC(C(=O)O)CC2)c2c(C)c(Cc3ccccc3)c(=O)oc2c1 (stereo unspecified)	-1.1	-3.5	6.6*	0.8	-0.6
Cc1cc(C(=O)Nc2ccc(Br)cc2)cs1	5.6*	9.0	1.0	3.9*	-0.2
CCC(Oc1ccccc1)C(=O)Nc1nnc(S(=O)(=O)N2CCCC2)s1 (stereo unspecified)	1.5	-3.9	0.5	-0.4	-1.8
O=C(COc1ccccc1CNCc1ccccc1)Nc1ccccc1	-0.4	10.7*	1.7	3.5	-1.6
Cc1nc2nc(C)c(NS(=O)(=O)c3ccc(Cl)cc3)c(=O)n2[nH]1	6.4*	4.0	0.2	0.2	0.5
O=C(c1cccs1)N1CCc2ccccc21	0.7	8.3	1.6	1.8	0.3
COC1C(O)C(O)C(O)C(O)C1O (stereo unspecified)	0.5	0.5	4.9*	-0.3	-1.2
O=C(CSc1nccc(-c2cccs2)n1)Nc1ccc(Cl)cc1	2.7	-0.1	-1.1	-1.3	-0.9
Cc1ccnc(NC(=O)CSc2ccccn2)c1	2.0	-0.5	0.3	0.3	-1.1
